These results are taken from ChEMBL document CHEMBL3988442, “University of Dundee, Small-Polar-MMV Screening Library” (2021).

The target in the experiment is T1, Aspartate--tRNA(Asp/Asn) ligase (Mycobacterium tuberculosis (strain ATCC 25618 / H37Rv)) (UniProt P9WFW3).
T1 sequence (whole entry): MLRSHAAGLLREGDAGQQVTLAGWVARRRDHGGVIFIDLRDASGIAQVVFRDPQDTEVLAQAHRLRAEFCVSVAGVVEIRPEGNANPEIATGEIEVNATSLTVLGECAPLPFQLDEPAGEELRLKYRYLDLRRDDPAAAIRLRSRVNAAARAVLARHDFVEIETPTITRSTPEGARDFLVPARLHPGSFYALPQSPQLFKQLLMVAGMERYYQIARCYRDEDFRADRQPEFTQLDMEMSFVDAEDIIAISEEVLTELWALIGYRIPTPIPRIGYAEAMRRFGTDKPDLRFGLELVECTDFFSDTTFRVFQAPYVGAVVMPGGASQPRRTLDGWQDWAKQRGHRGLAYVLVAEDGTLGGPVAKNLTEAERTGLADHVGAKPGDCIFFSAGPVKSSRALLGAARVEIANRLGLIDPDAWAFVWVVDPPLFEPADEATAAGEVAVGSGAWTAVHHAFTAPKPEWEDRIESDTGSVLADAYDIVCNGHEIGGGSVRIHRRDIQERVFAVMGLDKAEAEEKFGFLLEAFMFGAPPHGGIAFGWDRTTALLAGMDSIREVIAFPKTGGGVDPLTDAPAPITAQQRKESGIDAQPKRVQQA
As to the kind of experiment: Assay for Asp RNA synthetase-1 from Mycobacterium tuberculosis. Type of experiment: functional. Also on record: scale not given: in the data most compounds retested in dose-response had high values. The note with it: 30 µM.
As for `O=C(c1cccn2ccnc12)N1CCCN(c2cccnn2)CC1`, the Percent Effect worked out at 2.1%.
With `CC(=O)c1sc(Nc2ccc(Cl)cn2)nc1C`, the Percent Effect amounted to 6.71%.
For `Cc1nc(C)n(CC2CCCN2Cc2nc3ccccc3n2C)n1` (stereo not given) the value was -7.69%; for `OC(COc1ccccc1)CN1CCC(c2ccn[nH]2)CC1` (stereo not given), -0.6%.
The figure for `Cc1n[nH]c(C(=O)NCc2ccnc(OCC(F)(F)F)c2)c1Br` is -3.15%; for `CCC(=O)Nc1ccc(C(C)NC(=O)COCCOC)cc1` (stereo not given) it is 0.539%; for `COCCc1noc(CN2CCOC(Cn3nc(C)cc3C)C2)n1` (stereo not given) it is -2.55%.
For `COc1ccc(C(C)=O)c(OCC(=O)NC(C)c2ccc(F)cc2)c1` (stereo not given) the value was -4.39%; for `O=C(N1CCOCC1)[C@@]12CCO[C@@H]1CCN(CCN1CCCCC1)C2`, 3.6%.
Consider `Cc1ccc(C(=O)N2CCO[C@H]3[C@@H](OCc4ccccn4)CC[C@@H]32)o1`, for which the Percent Effect turned out to be 6.63%.
The figure for `O=c1[nH]c2c(c(=O)n1C1CCCCC1)CCC2NCCc1ccccc1` (stereo not given) is -2.9%; for `CN(Cc1ccco1)C[C@H]1OC[C@@H]2CCN(Cc3nccs3)C[C@@H]21` it is 4.31%.
As to `COCCN1CCC(NCc2ccc(C#N)cc2)C1` (stereo not given), the Percent Effect was -2.03%.
For `COC(=O)C(NC(=O)c1ccco1)c1cc(F)ccc1F` (stereo not given) the value was -3.92%; for `Cc1cc(C(C)NC(=O)N2CCC(n3cncn3)CC2)c(C)s1` (stereo not given), 0.6%; for `O=C1CCCc2nccc(-c3ccccc3)c21`, 1.6%.
For `Cc1n[nH]c(C2CN(C(=O)CCc3ccco3)CCO2)n1` (stereo not given), the Percent Effect was determined as 7.13%.
The figure for `CC(Oc1ccccc1C(F)(F)F)C(=O)NS(=O)(=O)C(C)C` (stereo not given) is -4.49%; for `CCN1C(=O)CCCC12CCCN(C(=O)c1conc1C)C2` (stereo not given) it is -4.46%.
For the compound `CN(CCc1cccs1)C1CCCN(Cc2noc(C3CC3)n2)C1` (stereo not given), the Percent Effect was -1.53%.
